Bioassay records: PubChem BioAssay, several laboratories
A selection: hits, their analogues and other compounds. The true share with any hit is near 2.8%.
IDE cell activ – IDE (human) activation, cell-based | P14735 | HEK cells, FAbeta-B cleavage, fluorescence polarization; 0% vehicle, 100% cell-free pure enzyme wells | activation, % at 5.96 µM | 340,000 compounds, 0.073% hits;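 active = activation above the mean of all tested compounds plus 3 SD, set per screening campaign, cut at about 17% in these data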
Target sequence (P14735 whole entry, looked up): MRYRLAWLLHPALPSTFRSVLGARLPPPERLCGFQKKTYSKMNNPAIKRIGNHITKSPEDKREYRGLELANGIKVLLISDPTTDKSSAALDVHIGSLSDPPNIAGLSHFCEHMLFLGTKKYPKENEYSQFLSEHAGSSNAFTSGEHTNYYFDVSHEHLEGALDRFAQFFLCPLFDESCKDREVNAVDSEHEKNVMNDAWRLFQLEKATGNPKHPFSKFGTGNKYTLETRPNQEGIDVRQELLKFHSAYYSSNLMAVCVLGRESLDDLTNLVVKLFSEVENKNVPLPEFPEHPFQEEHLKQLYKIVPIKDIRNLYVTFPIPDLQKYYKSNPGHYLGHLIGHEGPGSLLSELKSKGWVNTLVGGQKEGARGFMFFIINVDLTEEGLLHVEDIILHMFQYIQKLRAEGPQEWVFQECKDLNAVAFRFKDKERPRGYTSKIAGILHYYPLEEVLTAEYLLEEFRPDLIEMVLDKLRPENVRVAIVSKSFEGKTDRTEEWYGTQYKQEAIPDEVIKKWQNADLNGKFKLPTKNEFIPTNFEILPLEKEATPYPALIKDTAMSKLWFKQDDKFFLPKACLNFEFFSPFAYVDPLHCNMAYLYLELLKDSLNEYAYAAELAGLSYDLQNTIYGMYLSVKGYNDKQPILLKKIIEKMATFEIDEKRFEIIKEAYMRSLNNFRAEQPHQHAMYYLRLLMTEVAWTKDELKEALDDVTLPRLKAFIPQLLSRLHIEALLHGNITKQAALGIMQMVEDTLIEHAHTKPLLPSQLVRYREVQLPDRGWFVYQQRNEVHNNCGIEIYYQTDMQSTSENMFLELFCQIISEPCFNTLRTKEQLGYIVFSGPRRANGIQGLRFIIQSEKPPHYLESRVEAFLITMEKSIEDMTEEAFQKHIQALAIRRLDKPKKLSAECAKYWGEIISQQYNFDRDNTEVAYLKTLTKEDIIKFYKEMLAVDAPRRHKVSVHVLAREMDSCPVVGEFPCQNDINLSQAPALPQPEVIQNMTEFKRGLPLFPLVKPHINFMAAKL
PP5 primary – blocks human protein phosphatase 5 activity; 320,000 compounds, 0.18% hits; P53041; inhibition, % at 6.7 µM; purified PP5c, OMFP substrate fluorescence;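 active = inhibition above the campaign's mean inhibition across all tested compounds plus 3 SD, cut at about 9.5% in these data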;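 also: 0% = DMSO only and 100% = 100 µM cantharidin control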
SKKanGAS inh – blocks kanamycin growth of S. pyogenes SKKanGAS strain; inhibition, % at 7.5 µM; 300,000 compounds, 1.3% hits; BacTiter-Glo, 6 h; AID 1662;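 active = mean replicate score, as percent of positive control median, at least 50; inconclusive = mean below 50 but one replicate at or above 50; inactive = mean and every replicate below 50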;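 also: strain carries kanamycin resistance gene driven by streptokinase promoter and grows in 40 µg/ml kanamycin; loss of luminescence reflects streptokinase promoter inhibition or plain growth inhibition; 0% = median of DMSO wells and 100% = positive control at its reference dose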
IDE inh – cellular human IDE inhibition | HEK cells, FAbetaB cleavage, fluorescence polarization | 320,000 compounds, 0.41% hits | P14735 | inhibition, % at 5.59 µM;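 active = percent inhibition above the average of all tested compounds plus 3 SD, set per screening campaign, cut at about 16% in these data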;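 also: IDE supplied by intact live HEK cells; FP after avidin binding of uncleaved biotin substrate so inhibition keeps polarization high; 0% = DMSO wells and 100% = 60 µM reference IDE inhibitor Ii1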
PP1 inh – counter-screen for PP5 inhibitors: inhibitors of human PP1-alpha. P62136. purified PP1alpha, OMFP fluorescence. inhibition, % at 6.7 µM. 320,000 compounds, 0.9% hits. AID 2235;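 active = inhibition above the mean inhibition of all tested compounds plus 3 SD, computed separately for each screening campaign, cut at about 15% in these data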
Granule exo inh – blocks lytic granule exocytosis. TALL-104 LAMP-1 surface exposure, flow cytometry; cells stimulated with thapsigargin and PMA. inhibition, % at 10 µM. 360,000 compounds, 0.66% hits;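 active = inhibition above about 55%, limit read from the data; inconclusive = no clear call, values can overlap the other calls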
IDE inh confirm – cellular human IDE inhibition, confirmation; shares compounds with IDE inh; HEK cells, FAbetaB cleavage, fluorescence polarization; inhibition, % at 5.59 µM; 1,200 compounds, 51% hits; AID 435028;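 active = mean inhibition across triplicate wells above the cutoff set by the earlier primary insulin-degrading enzyme screen, cut at about 16% in these data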;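 also: 0% = DMSO wells and 100% = 60 µM reference IDE inhibitor Ii1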
HEK293 tox – kills HEK cells in IDE inhibitor counter-screen; AID 449730; HEK293 cytotoxicity, ATP luminescence; 1,200 compounds, 28% hits; shares compounds with IDE inh; inhibition, % at 5.59 µM; in the data active = inhibition above about 22%;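 also: 0% = vehicle wells and 100% = reference cytotoxic drug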
Exocytosis CP01 – lytic granule exocytosis inhibition | shares compounds with Granule exo inh | TALL-104 cells, LAMP-1 externalization, flow cytometry; stimulated with PMA plus thapsigargin | inhibition, % at 10 µM | 1,500 compounds, 11% hits; in the data active = inhibition above about 60%;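 also: 0% = stimulated vehicle wells and 100% = unstimulated wells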
Numbers without * were called inactive; ? = inconclusive; · = no result shown.

SMILES | IDE cell activ | PP5 primary | SKKanGAS inh | IDE inh | PP1 inh | Granule exo inh | Exocytosis CP01 | others
COc1cc(/C=C2\SC(=Nc3ccccc3)NC2=O)cc(Cl)c1O | -112 | -8 | 27 | 134* | -8 | 25 | · | IDE inh confirm=150*;HEK293 tox=28*
COc1ccc(Cl)cc1Nc1cc(C)nc2ccccc12 | · | 1 | 6 | -4 | -1 | 76* | -4
Cc1ccc2nc(NC(=O)CSc3nc4c(c(=O)n3C)SC(C)C4)sc2c1 (stereo not given) | -21 | 7 | 11 | 25* | 11 | 11 | · | IDE inh confirm=12;HEK293 tox=20
COc1ccccc1S(=O)(=O)N[C@@H]1CC[C@@H](CCn2cc(C3CC3)nn2)O[C@@H]1CO | · | · | · | · | · | 13 | ·
O=C(c1cc(COc2c(F)cccc2F)on1)N1CCC(c2ccncc2)CC1 | -3 | -2 | -5 | 5 | -2 | 86* | -15
COC(=O)c1c(NC(=O)C2CC2)sc(C(=O)Nc2ccccc2)c1C | 3 | 0 | 0 | -5 | 2 | 75* | -14
CC(Oc1ccc(Cl)cc1Cl)c1nc(-c2ccc(NC(=O)c3ccccn3)cc2)no1 (stereo not given) | 3 | 3 | 4 | 1 | -3 | -1 | ·
Cn1ncc2c(Nc3ccc4ccccc4c3)ncnc21 | -58 | 2 | 15 | 32* | 0 | 1 | · | IDE inh confirm=4;HEK293 tox=10
CN(C)c1ccc(C2C=C(c3ccc(Cl)cc3OC(F)F)Nc3ncnn32)cc1 (stereo not given) | -22 | 2 | 87* | 21* | 3 | -1 | · | IDE inh confirm=28*;HEK293 tox=61*
COC(=O)c1c(NC(=O)c2ccc(C(=O)c3ccccc3)cc2)sc2c1CC(C)(C)NC2(C)C | · | · | · | · | · | 67* | 63*
O=C(CNC(=O)c1sc2ccccc2c1Cl)NCc1ccc(F)cc1 | -9 | 0 | -6 | 8 | 1 | 2 | ·
CN1CCN(C2CCN(c3ccc(Nc4nnc(Cl)c(Nc5ccccc5S(C)(=O)=O)n4)c(OC(CF)CF)c3)CC2)CC1 | 6 | · | · | 0 | · | 2 | ·
CN(C)CCCN1C(=O)c2cccc3c([N+](=O)[O-])ccc(c23)C1=O | 2 | -1 | · | 2 | -5 | 57* | 9
COc1ccc(Nc2ccc(OC)cc2)cc1 | · | 0 | 1 | -2 | -2 | 10 | ·
COc1ccc(OC)c(NC(=O)Nc2ccc(O)c3ccccc23)c1 | -7 | 2 | 37 | 4 | -4 | 82* | -9
COc1ccc(C(=O)Nn2c(C)nc3ccccc3c2=O)cc1[N+](=O)[O-] | 4 | 0 | 7 | 5 | 6 | -10 | ·
COc1cccc(CC2(CO)CCCN(Cc3ccc(OC)c(C)c3OC)C2)c1 (stereo not given) | 2 | 1 | 2 | 3 | 2 | 60* | -10
CS(=O)(=O)N1CCC(C(=O)Nc2ccc(Cl)cc2Cl)CC1 | · | · | · | · | · | 6 | ·
CCOc1ccc2[nH]c3c(N4CCN(c5ccccn5)CC4)ncnc3c2c1 | -30 | 3 | 3 | 25* | -6 | 88* | 10 | IDE inh confirm=7;HEK293 tox=26*
CSC1=NC(C)(C)C=C(/C=C/c2ccc(Cl)cc2Cl)N1 | -5 | 1 | -17 | 3 | 2 | 75* | 27
CCOC(=O)C1(CCOc2ccccc2)CCN(Cc2ccc(OC)c(O)c2)CC1 | 1 | 2 | -5 | 2 | -5 | 71* | -12
CN(C(=O)CC1C(=O)NCCN1Cc1ccc(F)c(F)c1)C1CCOCC1 (stereo not given) | 4 | 2 | 1 | 6 | -4 | -1 | ·
S=C(NCCc1ccccc1)N1CCc2ccccc2C1 | -3 | 2 | 9 | 3 | 4 | 0 | ·
COc1cccc(OC)c1OCCN1CCN(C(c2ccccc2)c2ccccc2)CC1 | 1 | 2 | -6 | -2 | 0 | 62* | -10
CCOC(=O)CC1c2nc3ccccc3cc2CN1C(=O)OCC (stereo not given) | · | · | · | · | · | 0 | ·
SMILES | IDE cell activ | PP5 primary | SKKanGAS inh | IDE inh | PP1 inh | Granule exo inh | Exocytosis CP01 | others
CN(C(=O)c1cccc(NC(=O)Cc2ccc(NC(=O)C3CCN(C(=O)C4CCC4)CC3)cc2)c1)C1CCCCC1 | 4 | · | · | · | · | 58* | -13
COCCN1C(=O)CSCC1(C)C(=O)Nc1c(C)cccc1C (stereo not given) | · | · | · | · | · | -4 | ·
Cc1cc(N2C(=O)C(O)=C(C(=O)c3ccco3)C2c2ccc([N+](=O)[O-])cc2)no1 (stereo not given) | 4 | 3 | 11 | -1 | 4 | -5 | ·
CC(NC(=O)CN1c2cccc3cccc(c23)S1(=O)=O)c1ccc(S(N)(=O)=O)cc1 (stereo not given) | 3 | -1 | 0 | -4 | 1 | -3 | ·
COc1cccc2c1C(=O)c1ccc3ccccc3c1C2=O | 5 | -1 | 8 | 3 | 0 | 61* | 78*
CCC1(c2ccc(F)cc2)NC(=O)N(CC(=O)Nc2cccnc2Cl)C1=O (stereo not given) | -5 | -1 | -5 | 3 | -4 | -6 | ·
COc1cc(C)ccc1OCc1cc(C(=O)N2CCC(c3ccc(F)cc3)C2)no1 (stereo not given) | 9 | 0 | 14 | 4 | -5 | 77* | -3
CCOc1ccc(CN2CCN(c3ncnc4scc(-c5ccccc5)c34)CC2)cc1 | 0 | · | 6 | · | · | 87* | -11
COc1ccc(N/C=C/C(=O)c2cc(OC)c(OC)c(OC)c2)cc1 | 2 | 0 | -1 | 2 | 1 | 57* | -11
Cc1cc(Nc2cc(Cl)cc(Cl)c2)nc(N)n1 | 1 | -1 | -10 | 3 | -4 | 62* | -10
COc1ccc(C(=O)NCN2CCN(c3ccccc3)CC2)cc1OC | 5 | 2 | · | -2 | -2 | -4 | ·
N#C/C(=C\c1ccc(N2CCOCC2)o1)c1nc2ccccc2[nH]1 | -151 | 1 | 6 | 20* | -2 | 0 | · | IDE inh confirm=26*;HEK293 tox=29*
COC(=O)c1c(NC(=O)c2nc3ccccc3s2)sc2c1CC(C)(C)NC2(C)C | 4 | 0 | 12 | 3 | 3 | 67* | 85*
Cc1oc(-c2ccc(Cl)cc2)nc1CS(=O)CC(=O)NCCN1CCCC1 (stereo not given) | 7 | 5 | 7 | 3 | -2 | 56* | -11
COc1cccc(N2CCN(c3ncnc4c3[nH]c3ccc(F)cc34)CC2C)c1 (stereo not given) | -12 | 5 | ? | 38* | 3 | 98* | 104* | IDE inh confirm=28*;HEK293 tox=122*
Cc1cc(-c2ccccc2)nc2cc(C(=O)N(Cc3ccccc3)Cc3ccccc3)nn12 | 15 | 3 | 44 | 1 | 14 | 80* | -2
COc1ccc(C(=O)C2CCCN(Cc3cccn3-c3ccc(Cl)cn3)C2)c(OC)c1 (stereo not given) | -1 | 1 | 7 | 1 | -2 | 68* | -1
